Screen size: about 340,000 compounds; about 8,500 (2.5%) were called active. The sample holds actives, similar compounds and a random draw of the others, so the mix is not that of the screen. A number with no mark means an inactive call.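 Rule for the calls: active = melting temperature shift of at least 10% of the positive control shift, at one fixed dose; inactive = the rest.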
test system: Glutamate receptor ionotropic, NMDA 3A (GRIN3A) ligand-binding domain; assay: binders of NR3A ligand-binding domain, primary screen, biophysical, differential scanning fluorimetry, uHTS (AID 1259313); settings: NR3A LBD differential scanning fluorimetry, at 25 µM, active compounds read high, 0% = protein alone, 100% = glycine-bound protein

Row | Compound | Tm shift relative to glycine control
1 | O=S(=O)(NCc1ccc(Cl)cc1Cl)c1cccs1 | 1.65%
2 | COc1ccccc1N1CC(C(=O)Nc2nnc(SCC(=O)NCC3CCCO3)s2)CC1=O (stereo not drawn) | 0.09%
3 | O=C(NCCNc1ccc([N+](=O)[O-])cc1Cl)c1ccccc1F | -1.3%
4 | NS(=O)(=O)c1ccc(NC(=O)COC(=O)c2c3c(nc4ccccc24)/C(=C\c2ccc4c(c2)OCO4)CCC3)cc1 | 38% (active)
5 | O=C(O)C1CCCCC1C(=O)N1CCN(S(=O)(=O)c2ccc(F)cc2)CC1 (stereo not drawn) | 14.4% (active)
6 | O=C(Oc1ccc(-c2nnco2)cc1)c1ccc(F)c(S(=O)(=O)N2CCOCC2)c1 | 0.78%
7 | COc1cc(OC)c(OC)cc1CN1CCN(C(=O)c2cccc3ccccc23)CC1 | -1.19%
8 | CC(=O)Nc1ccc(NC(=O)CCN2C(=O)C3CC=CCC3C2=O)cc1 (stereo not drawn) | -1.24%
9 | CCN(CC(=O)Nc1cc(Cl)ccc1C)C(=O)CSCc1ccccc1 | 3.04%
10 | CCCCOC(=O)Cn1c(=O)n(CC(=O)OCCCC)c2cc(C)ccc21 | 10.7% (active)
11 | CSc1cccc(NC(=O)CSc2ccccc2)c1 | -11.8%
12 | Cc1cc(NS(=O)(=O)c2ccc(NC(=O)C(C)Oc3cccc(C)c3C)cc2)nc(C)n1 (stereo not drawn) | 3.5%
13 | CCOC(=O)C1=C(CN2CCCCCC2)NC(=O)NC1c1cccc([N+](=O)[O-])c1 (stereo not drawn) | 0.15%
14 | O=C(NNc1ccccc1Cl)C(O)(c1cccc(C(F)(F)F)c1)c1cccc(C(F)(F)F)c1 | 27.5% (active)
15 | O=C1CC(Cc2ccccc2)C(=O)N1c1ccc(Cl)cn1 (stereo not drawn) | 1.69%
16 | CC1CC1C(=O)OCC(=O)c1c(N)n(C)c(=O)n(C)c1=O (stereo not drawn) | -0.75%
17 | C/C(=N\Nc1ccccc1)c1cccs1 | 1.45%
18 | CCCOc1ccc(NC(=O)CC2C(=O)N(C)C(=S)N2Cc2ccc3c(c2)OCO3)cc1 (stereo not drawn) | 23.2% (active)
19 | CCN1C(=O)[C@@H]2[C@@H](c3ccc(-c4cccc(Cl)c4)cc3)N3CCC[C@@]3(C(=O)OC)[C@@H]2C1=O | -0.81%
20 | NC(=O)Cc1ccc2sc(-c3ccccc3)nc2c1 | -2.6%
21 | Cc1ccc(S(=O)(=O)NC2(C(F)(F)F)NC(=O)N(CCc3ccccc3)C2=O)cc1 (stereo not drawn) | -0.75%
22 | O=C(NN=Cc1ccc([N+](=O)[O-])cc1)C1CC1 | -0.92%
23 | C/C(CC(=O)NC(C)(C)C)=N\NC(=O)c1ccco1 | -2.4%
24 | Cc1ccc(C(=O)Nc2ccc(NC(=O)c3cccs3)cc2)c(C)c1 | 28.3% (active)

Row | Compound | Tm shift relative to glycine control
25 | S=C(NCC1COc2ccccc2O1)Nc1ccc(Br)cc1 (stereo not drawn) | 14.7% (active)
26 | O=C(CSc1ccccc1)Nc1ccc(NC(=O)c2ccco2)cc1 | 11.8% (active)
27 | O=C(Nc1ccccc1Cl)Nc1cccc2cccnc12 | 39.4% (active)
28 | CNC1(c2nnnn2-c2c(C)cccc2C)CCOC(C)(C)C1 (stereo not drawn) | 0.08%
29 | CN(C)c1ccc(/C=C/C(=O)c2ccc(O)cc2)cc1[N+](=O)[O-] | 5.36%
30 | COC(=O)Cn1c(=NC(=O)c2cc(OC)c(OC)c(OC)c2)sc2cc(OC)ccc21 | 4.34%
31 | Cc1ccc(C)c(NC(=O)C2CCCN2C(=O)OC(C)(C)C)c1 (stereo not drawn) | 4.23%
32 | CCOc1ccc(CCNC(=O)COC(=O)C2CCN(c3ccc(C(F)(F)F)cn3)CC2)cc1OCC | -4.5%
33 | Cn1c(C(=O)OC(C(=O)NC2CCCCC2)c2ccccn2)cc2sccc21 (stereo not drawn) | -2.22%
34 | O=C(Nc1ccc(Cl)cc1)/C(=C1\CCCN1)[N+](=O)[O-] | -1.33%
35 | COc1ccc(NC(=O)Cn2nnc(C(=O)NCCc3ccc(OC)c(OC)c3)c2N)cc1 | -0.6%
36 | COCCCNC(=O)CNC(=O)c1nn(-c2ccc(OC)cc2)c(=O)c2ccccc12 | -1.01%
37 | Cc1cc(NC(=O)c2ccco2)c(=O)n(Cc2c(F)cccc2Cl)c1 | -1.84%
38 | CCCCCCC(=O)Nc1nc(C)c(-c2csc(Nc3cccc(OC)c3)n2)s1 | 4.39%
39 | CC(C)Cn1cnc2c(SCc3ccc(Cl)cc3)nc(N)nc21 | -6.54%
40 | CC(C)(C)n1nc2c(c1NC(=O)c1ccc(S(=O)(=O)N3CCCC3)cc1)CS(=O)C2 (stereo not drawn) | 0.18%
41 | Cc1c(Cl)cccc1NC(=O)CSc1ccc(-c2cccnc2)nn1 | 0.4%
42 | Cc1cccc(C(=O)Nc2ccc(C(=O)N/N=C/c3cccc(C)n3)cc2)c1 | -13.7%
43 | O=C(Nc1ccnn1C1CCN(Cc2cccc(OCCO)c2)CC1)C1CCCC1 | 0.6%
44 | O=C(/C=C/c1ccc(F)cc1)Nc1cccc(S(=O)(=O)Nc2cccc(C(F)(F)F)c2)c1 | 1.46%
45 | Cc1ccc(NC(=O)c2cccc(S(=O)(=O)N3CCCc4ccccc43)c2)nc1 | 2.57%
46 | O=C(NCCS(=O)(=O)N1CCN(c2ccccc2F)CC1)c1ccc(Br)o1 | 121% (active)
47 | COc1ccc(CNC(=O)CNC(=O)c2sc3ccccc3c2Cl)cc1OC | 1.07%
48 | O=C(O)CSc1c2c(nc3cc(C(=O)Nc4cccc(C(F)(F)F)c4)ccc13)CCCC2 | -1.44%

Row | Compound | Tm shift relative to glycine control
49 | CN(CCC#N)c1ncnc2scc(-c3ccccc3)c12 | 10.9% (active)
50 | COc1ccc(S(=O)(=O)N2CCN(C(=O)N(C)C)C2C)cc1 (stereo not drawn) | -2.39%
51 | O=S(=O)(Nc1ccc(-n2cnnn2)cc1)c1ccc(Cl)cc1 | 0.42%
52 | N#Cc1c(N)n(CCOC(=O)c2ccc(Cl)cc2)c2nc3ccccc3nc12 | 35.9% (active)
53 | O=C(CSc1nc(-c2ccccc2)cs1)Nc1cccc([N+](=O)[O-])c1 | 34.4% (active)
54 | COc1ccc(N2CCN(C(=S)Nc3ccc(S(N)(=O)=O)cc3)CC2)cc1 | 1.93%
55 | Cc1ccc(S(=O)(=O)N2CCN(CC(=O)N/N=C/c3ccc(Br)s3)CC2)cc1 | 0.82%
56 | O=C(Nc1nc2ccccc2s1)c1ccc2c(c1)OCO2 | 12.1% (active)
57 | Cc1cccc(N2C(=O)c3ccc(C(=O)Nc4cccc(C(=O)O)c4)cc3C2=O)c1 | 11.6% (active)
58 | Cc1ccc(Nc2nc(C)cc(C)c2C(N)=O)cc1 | -2.09%
59 | Cc1ccc(S(=O)(=O)N(C)CC(=O)NCCc2c[nH]c3ccccc23)cc1 | 1.04%
60 | Cc1ccc(S(=O)(=O)NCC(=O)Nc2ccc3c(c2)OCCO3)cc1 | 0.9%
61 | O=C1COc2ccc(NC(=O)N3CCN(c4ccc(F)cc4)CC3)cc2N1 | -1.31%
62 | C=CCn1c(C)cc(C2=NNC(=NCC)SC2)c1C | -0.92%
63 | O=C(N/N=C/c1ccccn1)c1ccc(S(=O)(=O)N2CCCCCC2)cc1 | -1.75%
64 | Cc1cc(C)c(NC(=O)CN2C(=O)NC(Cc3ccccc3)C2=O)c(C)c1 (stereo not drawn) | 0.16%
65 | CCOc1ccccc1Oc1cn[nH]c1-c1ccc(OC)cc1O | -4.92%
66 | O=C(CC(NS(=O)(=O)c1ccc(Cl)cc1)c1ccco1)NC1CCCC1 (stereo not drawn) | -0.32%
67 | Cc1cc([N+](=O)[O-])ccc1NC(=O)c1ccc(NC(=O)C(C)C)cc1 | 13.6% (active)
68 | CN(C)CCCn1c(SCc2ccc(Cl)cc2)nnc1-c1ccncc1 | -5.52%
69 | O=C(NCc1ccccc1)[C@H]1C[C@@H]1[C@H](NP(=O)(c1ccccc1)c1ccccc1)c1ccccc1 | -1.54%
70 | Fc1ccc(OCc2nn3c(Cn4nnc5ccccc54)nnc3s2)cc1 | 2.39%
71 | COc1ccc(S(=O)(=O)N2CCOCC2)cc1NC(=O)CSc1nnc(NC2CC2)s1 | 1.84%
72 | CCOc1cc(/C=C/C(=O)OCC(=O)NCCN2C(=O)CSC2=O)ccc1OCC(C)C | 0.08%

Row | Compound | Tm shift relative to glycine control
73 | CCOCCOC(=O)C1=C(C)N(C)C(=O)NC1c1ccccc1F (stereo not drawn) | -1.72%
74 | COc1ccc(CCNC(=O)CCNS(=O)(=O)c2cc(Br)cnc2N)cc1OC | 11% (active)
75 | O=S(=O)(Nc1ccc2cn[nH]c2c1)c1ccccc1 | -1.96%
76 | Cc1ccccc1N(C(=O)Cc1cccs1)C(C(=O)NC1CCCCC1)c1cn(C)nc1C (stereo not drawn) | -0.71%
77 | COc1cc(NS(=O)(=O)c2ccc(NC(=S)NC(=O)c3ccc(Br)cc3)cc2)ncn1 | -6.1%
78 | COc1ccc(N2C(=O)C3C(C2=O)C(C(=O)c2ccccc2)N2CCCC32)cc1 (stereo not drawn) | -1.47%
79 | Cc1nnc(NC2=NCCCCC2)o1 | -2%
80 | Cc1ccc2[nH]cc(CCCN3C(=O)c4ccccc4C3=O)c2c1 | -9.79%
81 | Cc1ccc(OCC(=O)Nc2ccc(C(=O)O)cc2NC(=O)COc2ccc(C)c(C)c2)cc1C | -0.84%
82 | COc1ccc(Br)cc1CN(C)C(=O)C1CC(=O)N(C2CCCC2)C1 (stereo not drawn) | -0.58%
83 | CN(CC(=O)Nc1ccc(Cl)cc1)CC(=O)Nc1cccc2ccccc12 | -7.6%
84 | O=C(c1cccc(S(=O)(=O)N2CCCCCC2)c1)N1CCN(Cc2ccccc2)CC1 | 0.36%
85 | Cc1ccc(CSCC(=O)N(C)CC(=O)Nc2cccc(F)c2)cc1 | -1.41%
86 | Cc1ccc(C(=O)NNC(=O)c2ccncc2)cc1S(=O)(=O)N1CCCCC1 | -0.93%
87 | O=C(O)c1cccc(S(=O)(=O)N2CC=C(c3ccccc3)CC2)c1 | 1.73%
88 | CC(NC(=O)Nc1ccccc1)c1ccccc1 (stereo not drawn) | -5.71%
89 | O=C(CNS(=O)(=O)c1cccc(C(F)(F)F)c1)Nc1ccccc1F | -1.13%
90 | Cc1ccc2nc(Nc3ccccc3)cc(C)c2c1 | 30.3% (active)
91 | COC(=O)c1c(NC(C)=O)sc(C(=O)Nc2ccccc2OC)c1C | -3.42%
92 | Cc1cccc(NC(=O)CCn2c(=O)oc3ccccc32)c1 | -0.8%
93 | C/C(=N\NC(=O)c1ccc(NS(=O)(=O)c2cccs2)cc1)c1ccc2ccccc2c1 | 5.52%
